Out of some 5,500 compounds screened, about 2,000 (36%) were called active. Inconclusive results (about 18%) are left out. Cut-off read from the data, not from the text of the source: active = normalized growth mostly below about 0.91 (no sharp cut-off); inconclusive = no clear call, values can overlap the other calls; inactive = mostly above about 0.92. The list shows a part of the results.
Test: chemical genetic growth profiling, strain panel (AID 1159580);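 note: tested at 20 µM; growth read once vehicle control cultures reached saturation at 30 °C; 1 = growth at the plate median or of vehicle wells; lower values mean less growth of the strain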
Conditions: S. cerevisiae deletion strains, growth OD

Measured: normalized growth

C=C1C2=CC(=O)O[C@@H](c3ccoc3)[C@]2(C)CCC1[C@@]1(C)C=CC(=O)C(C)(C)[C@@H]1CC(=O)OC (stereo partly drawn)
inactive: locus YAL021C, strain ccr4, hits give low values 1.04 | locus YAL026C, strain drs2, hits give low values 0.996 | locus YAL030W, strain snc1, hits give low values 0.998 | locus YBL061C, strain skt5, hits give low values 0.999 | locus YBR009C, strain hhf1, hits give low values 1.02 | locus YBR021W, strain FUR4, hits give low values 0.989 | locus YBR023C, strain chs3, hits give low values 1.01 | locus YBR171W, strain sec66, hits give low values 0.983 | locus YBR229C, strain ROT2, hits give low values 1 | locus YBR231C, strain swc5, hits give low values 0.982 | locus YBR279W, strain paf1, hits give low values 1 | locus YCL011C, strain gbp2, hits give low values 1.01 | locus YCL016C, strain dcc1, hits give low values 1.04 | locus YCL029C, strain bik1, hits give low values 0.983 | locus YCL061C, strain MRC1, hits give low values 1.01 | locus YCL069W, strain vba3, hits give low values 0.984 | locus YCR088W, strain abp1, hits give low values 0.982 | locus YDL005C, strain med2, hits give low values 0.996 | locus YDL035C, strain GPR1, hits give low values 0.991 | locus YDL040C, strain nat1, hits give low values 0.999 | locus YDL074C, strain BRE1, hits give low values 1.02 | locus YDL101C, strain DUN1, hits give low values 1.01 | locus YDL185W, strain tfp1, hits give low values 0.988 | locus YDL192W, strain arf1, hits give low values 0.999 | locus YDR001C, strain nth1, hits give low values 0.994 | locus YDR069C, strain doa4, hits give low values 0.991 | locus YDR101C, strain arx1, hits give low values 0.958 | locus YDR137W, strain rgp1, hits give low values 0.999 | locus YDR150W, strain NUM1, hits give low values 1.01 | locus YDR159W, strain sac3, hits give low values 0.953 | locus YDR162C, strain NBP2, hits give low values 1 | locus YDR195W, strain ref2 0.95 | locus YDR297W, strain sur2, hits give low values 0.988 | locus YDR318W, strain mcm21, hits give low values 1.01 | locus YDR334W, strain swr1, hits give low values 0.982 | locus YDR335W, strain msn5, hits give low values 0.997 | locus YDR388W, hits give low values 1 | locus YDR392W, strain spt3, hits give low values 1.03 | locus YDR502C, strain sam2, hits give low values 0.988 | locus YEL003W, strain gim4, hits give low values 0.994 | locus YEL037C, strain rad23, hits give low values 1 | locus YEL061C, strain CIN8 (second series), hits give low values 0.978 | locus YER015W, strain faa2, hits give low values 1.01 | locus YER016W, strain bim1, hits give low values 0.985 | locus YER110C, hits give low values 0.997 | locus YER111C, strain swi4, hits give low values 0.986 | locus YER155C, strain BEM2 (second series), hits give low values 1.02 | locus YER155C, strain BEM2, hits give low values 0.982 | locus YER167W, strain BCK2, hits give low values 1 | locus YFR010W, strain ubp6, hits give low values 0.972 | locus YGL078C, strain dbp3, hits give low values 0.999 | locus YGL086W, strain mad1, hits give low values 0.999 | locus YGL167C, strain pmr1, hits give low values 1.01 | locus YGL173C, strain kem1, hits give low values 0.99 | locus YGL227W, strain vid30, hits give low values 0.992 | locus YGL240W, strain doc1, hits give low values 0.994 | locus YGL248W, strain PDE1, hits give low values 1.01 | locus YGL253W, strain hxk2, hits give low values 0.937 | locus YGR078C, strain PAC10, hits give low values 1.01 | locus YGR135W, strain pre9, hits give low values 1.01 | locus YGR252W, strain gcn5, hits give low values 0.976 | locus YHR013C, strain ard1, hits give low values 1.01 | locus YHR027C, strain rpn1, hits give low values 0.976 | locus YHR079C, strain IRE1 (second series), hits give low values 0.985 | locus YHR094C, strain hxt1, hits give low values 0.996 | locus YHR129C, strain ARP1, hits give low values 1.01 | locus YHR142W, strain chs7, hits give low values 1.01 | locus YHR200W, strain rpn10, hits give low values 1 | locus YIL066C, strain RNR3, hits give low values 1.01 | locus YIL073C, strain SPO22, hits give low values 1.02 | locus YIL125W, strain kgd1, hits give low values 0.995 | locus YIR030C, strain dcg1, hits give low values 1 | locus YJL092W, strain hpr5, hits give low values 0.984 | locus YJL095W, strain BCK1 (second series), hits give low values 0.986 | locus YJL095W, strain BCK1, hits give low values 1.02 | locus YJL115W, strain asf1, hits give low values 0.999 | locus YJL129C, strain trk1, hits give low values 0.99 | locus YJL134W, strain LCB3, hits give low values 0.997 | locus YJL154C, strain vps35, hits give low values 0.995 | locus YJL164C, strain tpk1, hits give low values 1.02 | locus YJL166W, strain qcr8, hits give low values 0.996 | locus YJL168C, strain set2, hits give low values 1 | locus YJL187C, strain SWE1 (second series), hits give low values 1.01 | locus YJL187C, strain SWE1, hits give low values 0.99 | locus YJR075W, strain HOC1, hits give low values 0.993 | locus YKL009W, strain mrt4, hits give low values 0.976 | locus YKL068W, hits give low values 0.997 | locus YKL085W, strain MDH1 (second series), hits give low values 0.992 | locus YKL085W, strain MDH1, hits give low values 0.992 | locus YKL160W, strain elf1, hits give low values 1.06 | locus YKR001C, strain vps1, hits give low values 0.998 | locus YKR026C, strain gcn3, hits give low values 0.976 | locus YKR091W, strain srl3, hits give low values 0.994 | locus YLL001W, strain dnm1, hits give low values 0.99 | locus YLL026W, hits give low values 0.989 | locus YLL041C, strain sdh2, hits give low values 0.987 | locus YLR027C, strain aat2, hits give low values 0.978 | locus YLR039C, strain RIC1, hits give low values 1.05 | locus YLR058C, strain SHM2, hits give low values 1.01 | locus YLR102C, strain apc9, hits give low values 1 | locus YLR221C, strain rsa3, hits give low values 0.987 | locus YLR258W, strain gsy2, hits give low values 1.02 | locus YLR262C, strain YPT6 (second series), hits give low values 0.997 | locus YLR262C, strain YPT6, hits give low values 1.08 | locus YLR268W, strain sec22, hits give low values 0.996 | locus YLR320W, strain mms22, hits give low values 1.01 | locus YLR342W, strain FKS1 (second series), hits give low values 1.01 | locus YLR342W, strain FKS1, hits give low values 0.995 | locus YLR357W, strain rsc2, hits give low values 1.03 | locus YLR370C, strain arc18, hits give low values 0.97 | locus YLR371W, strain rom2, hits give low values 0.998 | locus YLR384C, strain iki3, hits give low values 1 | locus YLR418C, strain cdc73, hits give low values 1.01 | locus YML016C, strain PPZ1, hits give low values 0.998 | locus YML032C, strain rad52, hits give low values 0.984 | locus YML120C, strain ndi1, hits give low values 1.02 | locus YML124C, strain tub3, hits give low values 0.997 | locus YMR058W, strain fet3, hits give low values 1 | locus YMR078C, strain ctf18, hits give low values 1 | locus YMR125W, strain sto1, hits give low values 1 | locus YMR129W, hits give low values 0.991 | locus YMR205C, strain PFK2, hits give low values 1.07 | locus YMR223W, strain ubp8, hits give low values 0.989 | locus YMR231W, strain pep5, hits give low values 0.973 | locus YMR307W, strain GAS1, hits give low values 1.03 | locus YNL067W, strain RPL9B, hits give low values 1 | locus YNL071W, strain lat1, hits give low values 0.996 | locus YNL209W, strain ssb2, hits give low values 1.03 | locus YNL233W, strain BNI4, hits give low values 1.01 | locus YNL248C, strain rpa49, hits give low values 0.966 | locus YNL250W, strain rad50, hits give low values 0.997 | locus YNL271C, strain bni1, hits give low values 0.995 | locus YNL298W, strain CLA4, hits give low values 0.988 | locus YNL307C, strain MCK1, hits give low values 1 | locus YNL322C, strain KRE1 (second series), hits give low values 0.995 | locus YNL322C, strain KRE1, hits give low values 0.995 | locus YNR049C, strain mso1, hits give low values 0.99 | locus YNR052C, strain pop2, hits give low values 1.01 | locus YOL012C, strain htz1 1.06 | locus YOL147C, strain pex11, hits give low values 0.996 | locus YOR001W, strain rrp6, hits give low values 0.947 | locus YOR061W, strain CKA2, hits give low values 0.994 | locus YOR069W, strain VPS5, hits give low values 1 | locus YOR070C, strain gyp1, hits give low values 1 | locus YOR080W, strain dia2, hits give low values 0.983 | locus YOR083W, strain WHI5, hits give low values 1.06 | locus YOR106W, strain vam3, hits give low values 1.03 | locus YOR136W, strain idh2, hits give low values 0.993 | locus YOR144C, strain elg1, hits give low values 0.995 | locus YOR184W, strain ser1, hits give low values 0.992 | locus YOR265W, strain rbl2, hits give low values 0.984 | locus YOR270C, strain vph1, hits give low values 0.991 | locus YOR290C, strain snf2, hits give low values 1.06 | locus YOR316C, strain cot1, hits give low values 0.95 | locus YPL051W, strain arl3, hits give low values 0.985 | locus YPL078C, strain atp4, hits give low values 1.05 | locus YPL106C, strain sse1, hits give low values 1.08 | locus YPL240C, strain hsp82, hits give low values 0.992 | locus YPR119W, strain clb2, hits give low values 1 | locus YPR141C, strain kar3, hits give low values 0.999 | locus YPR163C, strain tif3, hits give low values 0.991 | locus YPR167C, strain met16, hits give low values 0.992 | strain wtn01, hits give low values 0.978

Source: PubChem BioAssay AID1159580 (chemical genetic matrix, 2015)
